Assay results from PubChem BioAssay (NCATS).
“And” between values parts separate entries of the source, which are not always exact repeats. Identical values can stand only once. Records with an inconclusive call do not appear. The source made the active and inactive calls. Calls come from the whole dose curve; as a rule, active = well fitted curve in the direction sought with a large enough effect; inconclusive = small, poorly fitted or top-dose-only effect, or another doubt; inactive = no such curve, though single readings can be large; an effect the other way counts as inactive or inconclusive.

Columns and labels:
[1] = Viability qHTS for spleen associated tyrosine kinase inhibitor (SYKi) naive MV4-11 cells (AID 1963823); note: nearly all actives have a fitted effect of over 40% in size
How it was run: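 Cells: MV4-11, SYK inhibitor naive, 500 per well. Treatment: library compounds, 72 hr, 37 C, 5% CO2. Read-out: CellTiter-Glo luminescence after 10 min RT.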

[2] = Viability qHTS for spleen associated tyrosine kinase inhibitor (SYKi) drug resistant MV4-11 cells (AID 1963824); note: nearly all actives have a fitted effect of over 35% in size
How it was run: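 SYK inhibitor-resistant MV4-11 AML cells, 500 per well, added to predispensed compounds and incubated 72 hr at 37 C, 5% CO2. Viability measured by CellTiter-Glo luminescence after 10 min at room temperature.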

[3] = Quantitative highthroughput screen to assess conditional lethalithy of NOMO1 cells grown in RPMI1640 with untreated serum (RPMI+s) (AID 1963876); note: nearly all actives have a fitted effect of over 35% in size;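 for Viability: 100% = DMSO wells and 0% = empty wells without cells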
How it was run: (§1)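 Each medium arm—HPLM with 10% dialyzed FBS, or RPMI1640 with 5 mM glucose and 10% untreated or dialyzed FBS—was screened against an 11-point, 3-fold compound titration for 48 h at 37 °C, with CellTiter-Glo luminescence as endpoint.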

[4] = Quantitative highthroughput screen to assess conditional lethalithy of NOMO1 cells grown in RPMI1640 with dialyzed fetal bovine serum (RPMI+ds) (AID 1963877); note: nearly all actives have a fitted effect of over 30% in size;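 for Viability: series mostly up to about 46 µM; 100% = DMSO control wells and 0% = empty wells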
How it was run: as §1

[5] = Quantitative highthroughput screen to assess conditional lethalithy of NOMO1 cells grown in Human Plasma-Like Medium with dialyzed fetal bovine serum (HPLM+ds) (AID 1963878); note: nearly all actives have a fitted effect of over 35% in size;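 for Viability: 100% = DMSO wells and 0% = empty wells on each plate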
How it was run: as §1

[6] = Quantitative highthroughput screen to assess conditional lethalithy of P12 Ichikawa cells grown in Human Plasma-Like Medium with dialyzed fetal bovine serum (HPLM+ds) (AID 1963879); conditions: Potency: viability; note: nearly all actives have a fitted effect of over 35% in size; for Viability: series mostly up to about 46 µM
How it was run: as §1

[7] = Quantitative highthroughput screen to assess conditional lethalithy of P12 Ichikawa cells grown in RPMI1640 with dialyzed fetal bovine serum (RPMI+ds) (AID 1963880); conditions: Potency: P12-Ichikawa viability; note: nearly all actives have a fitted effect of over 35% in size;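 for Viability: 100% = DMSO wells and 0% = empty wells on each plate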
How it was run: as §1

[8] = Quantitative highthroughput screen to assess conditional lethalithy of P12 Ichikawa cells grown in RPMI1640 with untreated serum (RPMI+s) (AID 1963881); conditions: Potency: viability; note: nearly all actives have a fitted effect of over 35% in size;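 for Viability: series mostly up to about 46 µM; 100% = DMSO wells and 0% = empty wells without cells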
How it was run: as §1

[9] = Quantitative highthroughput screen to assess conditional lethalithy of SEM cells grown in Human Plasma-Like Medium with dialyzed fetal bovine serum (HPLM+ds) (AID 1963882); note: nearly all actives have a fitted effect of over 35% in size; for Viability: series mostly up to about 46 µM
How it was run: as §1

[10] = Quantitative highthroughput screen to assess conditional lethalithy of SEM cells grown in RPMI1640 with unreated serum (RPMI+s) (AID 1963883); note: nearly all actives have a fitted effect of over 35% in size;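 for Viability: 100% = DMSO wells and 0% = empty wells without cells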
How it was run: as §1

[11] = Quantitative highthroughput screen to assess conditional lethalithy of SEM cells grown in RPMI1640 with dialyzed fetal bovine serum (RPMI+ds) (AID 1963884); note: nearly all actives have a fitted effect of over 35% in size;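 for Viability: series mostly up to about 46 µM; 100% = DMSO control wells and 0% = empty wells without cells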
How it was run: as §1

[12] = Cellular viability qHTS for adrenocortical cancer (ACC) cell line SW-13 (AID 1963989); conditions: SW-13 ACC cells viability, CellTiter-Glo, 48 h; activity (max response): active compounds read low; note: nearly all actives have a fitted effect of over 65% in size;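 for activity (max response): cells grown in serum-free medium with ITS supplement; % is set by controls: 0 for no effect and ±100 for the full control effect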
How it was run: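 Luminescent ATP read-out (CellTiter-Glo, 20 min at room temperature) measured metabolically competent SW-13 cells after 48 h compound treatment. Final concentrations spanned up to 46 uM; bortezomib served as positive control.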

[13] = Cellular viability qHTS for adrenocortical cancer (ACC) cell line NCI-H295R (AID 1963990); note: nearly all actives have a fitted effect of over 60% in size
How it was run: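 IC50 and maximal efficacy derive from four-parameter logistic modelling of titration curves, with reads scaled between DMSO-only wells (0%) and doxorubicin hydrochloride (100% inhibition). Compounds spanned up to 46 uM over 48 h.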
Potency is the fitted concentration of half-maximal effect.

O=C(NCc1ccccc1)c1csc(Nc2ccncn2)n1
active: Potency [1] 4.68 µM | Potency [2] 4.17 µM and 20.6 µM | Potency [3] 3.32 µM | Potency [4] 3.72 µM | Potency [5] 2.35 µM | Potency [6] 6.62 µM | Potency [7] 3.72 µM | Potency [8] 3.32 µM | Potency [9] 1.66 µM | Potency [10] 0.833 µM | Potency [11] 1.66 µM | Potency [12] 25.1 µM | Potency [13] 31.6 µM

O=C1CCC[C@@H]2[C@H]3CCC[N+]4([O-])CCC[C@@H](CN12)[C@@H]34 (some centres not stated)
active: Potency [3] 8.33 µM | Potency [4] 7.43 µM | Potency [5] 5.9 µM | Potency [9] 6.62 µM | Potency [10] 7.43 µM
inactive: Potency [1] | Potency [2] | Potency [6] | Potency [7] | Potency [8] | activity (max response) [12] -8.5%

CC(=O)Nc1ccc([C@H](C)C(=O)Nc2ncc(C(C)C)s2)cc1
active: Potency [1] 1.66 µM | Potency [2] 4.61 µM | Potency [3] 4.69 µM | Potency [4] 8.33 µM | Potency [5] 7.43 µM | Potency [6] 11.8 µM | Potency [7] 10.5 µM | Potency [8] 11.8 µM | Potency [9] 6.62 µM | Potency [10] 7.43 µM | Potency [11] 7.43 µM | Potency [12] 1.26 µM | Potency [13] 3.55 µM

CN(C)Cc1ccc(-c2nc3cccc4c3n2CCNC4=O)cc1
inactive: Potency [3] | Potency [4] | Potency [5] | Potency [6] | Potency [7] | Potency [8] | Potency [9] | Potency [10] | Potency [11]
active: Potency [1] 16.6 µM | Potency [2] 18.4 µM | Potency [13] 25.1 µM

O=S(=O)(O)CCSSCCS(=O)(=O)O
inactive: Potency [1] | Potency [2] | Potency [3] | Potency [4] | Potency [5] | Potency [6] | Potency [7] | Potency [8] | Potency [9] | Potency [10] | Potency [11] | activity (max response) [12] 0.678% | Potency [13]
